Assay outcomes deposited in PubChem by Sanford-Burnham Center for Chemical Genomics.
Compounds with a hit are over-represented: about 3% of the library has one in this group of screens.
SENP7 inh: SENP7 protease inhibition; Q9BQF6; inhibition, % at 5 µM; 1.5% of 330,000 active; recombinant SENP7, Z-RLRGG-aminoluciferin luminescence, 40 min;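 active = inhibition above about 50% at the single test dose, limit read from the data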;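 note: plate controls were DMSO with enzyme for no effect and no enzyme buffer wells for full effect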
TRAIL sens C8: sensitizes caspase-8 expressing cells to TRAIL | 1% of 360,000 active | inhibition (viability loss, TRAIL sensitization), % at 10 µM | NB7+C8 cells + TRAIL, ATPlite viability luminescence;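 active = compounds causing at least 50% loss of cell viability in the single-dose screen, relative to plate controls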
SENP6 inh: inhibitors of human SENP6 protease; 1.8% of 330,000 active; Q9GZR1; Recombinant SENP6 catalytic domain, aminoluciferin luminescence; inhibition, % at 10 µM;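 active = inhibition above about 50% at the single tested dose, limit read from the data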;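 note: plate controls were DMSO wells with enzyme for no effect and DMSO wells lacking enzyme for full effect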
Target sequence (Q9GZR1 628-1112 limits assumed): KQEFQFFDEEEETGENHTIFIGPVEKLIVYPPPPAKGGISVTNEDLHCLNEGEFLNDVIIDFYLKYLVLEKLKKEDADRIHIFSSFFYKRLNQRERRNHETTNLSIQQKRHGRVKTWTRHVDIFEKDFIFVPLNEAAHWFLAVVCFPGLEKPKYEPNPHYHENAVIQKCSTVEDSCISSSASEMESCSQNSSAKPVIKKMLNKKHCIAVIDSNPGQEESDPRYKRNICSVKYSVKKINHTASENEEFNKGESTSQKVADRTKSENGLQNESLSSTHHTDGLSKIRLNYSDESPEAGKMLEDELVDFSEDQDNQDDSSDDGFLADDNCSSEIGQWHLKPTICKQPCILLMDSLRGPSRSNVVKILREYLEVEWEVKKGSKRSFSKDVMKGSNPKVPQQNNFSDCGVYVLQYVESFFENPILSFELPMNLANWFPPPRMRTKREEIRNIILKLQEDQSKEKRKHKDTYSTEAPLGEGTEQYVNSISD
SENP8 block-1: SENP8 (human) protease inhibition; inhibition, % at 20 µM; AID 602440; 0.64% of 360,000 active; recombinant SENP8, Nedd8 substrate fluorescence; Q96LD8; in the data active = inhibition mostly above about 40%, no sharp cut-off; inactive = mostly below about 27%
PPC-1+TRAIL kill: kills PPC-1 cancer cells in the presence of TRAIL | PPC-1 cells + TRAIL, ATPLite viability luminescence | cell killing (% activity), % at 4 µM or 5 µM | 0.41% of 220,000 active | AID 1443;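 active = cell killing above 50% in the first pass at 4 µM, then a duplicate retest at 5 µM averaging 50% or more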;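 note: plate controls were cells with TRAIL plus DMSO for no effect and medium-only wells lacking cells for full effect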
SENP8 block-2: inhibitors of human SENP8 protease; Q96LD8; purified SENP8, Z-RLRGG-aminoluciferin cleavage, luminescence; inhibition, % at 10 µM; 1.2% of 330,000 active; AID 2540; in the data active = inhibition above about 50%
SENP8 confirm: human SENP8 inhibition, confirmed. shares compounds with SENP7 inh. Recombinant SENP8, Z-RLRGG-aminoluciferin luminescence, 60 min. inhibition, % at 12.5 µM. 40% of 6,200 active. AID 488912;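 active = mean inhibition across replicates above about 50%, limit read from the data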
SENP6 conf: human SENP6 inhibition, confirmed; shares compounds with SENP7 inh; recombinant SENP6, Z-RLRGG-aminoluciferin luminescence; inhibition, % at 12.5 µM; 58% of 6,200 active; AID 488915
SENP7 confirm: confirmation of human SENP7 protease inhibitors. shares compounds with SENP7 inh. 69% of 6,200 active. inhibition, % at 12.5 µM. recombinant SENP7, Z-RLRGG-aminoluciferin luminescence, 40 min
Casp3 select: selectivity test for SENP inhibitors: human caspase-3 inhibition. shares compounds with SENP7 inh. purified caspase-3, Z-DEVD-aminoluciferin luminescence, 60 min. inhibition, % at 12.5 µM. 60% of 6,200 active;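 active = mean inhibition above about 50%, limit read from the data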;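 note: plate controls were enzyme with DMSO for no effect and wells without caspase-3 for full effect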
SENP luc ctr: counter-screen for SENP inhibitors: luminescence interference; shares compounds with SENP7 inh; inhibition, % at 12.5 µM; Pre-incubated SENP8/Z-RLRGG-aminoluciferin, luciferase luminescence interference; 39% of 6,200 active;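 active = mean inhibition above about 50% when retested at one dose, limit read from the data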;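 note: plate controls were DMSO wells with completed reaction for no effect and substrate without enzyme for full effect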
* marks the source's active call; other numbers are inactive results.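 Rule for the calls, unless noted: active = mean inhibition above about 50% in the one-dose retest (limit read from the data); inactive = the rest.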

For COc1ccc(C(=O)Nc2ccccc2C(=O)Nc2ccc(C(=O)O)cc2)cc1 the results were SENP7 inh -7, TRAIL sens C8 47, SENP6 inh -7, SENP8 block-1 -2 and SENP8 block-2 0.
Screening O=C(OCc1nc2ccccc2s1)c1cccs1 returned SENP7 inh 28, TRAIL sens C8 24, SENP6 inh 74*, SENP8 block-1 -10, PPC-1+TRAIL kill 34, SENP8 block-2 36, SENP8 confirm 63*, SENP6 conf 70*, SENP7 confirm 84*, Casp3 select 45 and SENP luc ctr 64*.
For Cc1ccc(C2=N/C(=C\c3ccc(F)cc3)C(=O)N2)cc1 the results were SENP7 inh 9, TRAIL sens C8 -10, SENP6 inh -4, SENP8 block-1 inactive and SENP8 block-2 -5.
`Cc1ccc(S(=O)(=O)N2CCN(CCOc3cccc(C)c3)CC2)cc1` gave SENP7 inh -3, TRAIL sens C8 8, SENP6 inh -12, SENP8 block-1 -5 and SENP8 block-2 -10.
Screening Cc1ccccc1Nc1nc(N)nc(COC(=O)[C@@H](NC(=O)c2c(F)cccc2F)C(C)C)n1 returned SENP7 inh -6, TRAIL sens C8 -12, SENP6 inh -22, SENP8 block-1 0 and SENP8 block-2 -10.
Cc1ccc(C(=O)Nc2cccc(C(=O)O)c2)cc1S(=O)(=O)N1CCCCC1 was read as SENP7 inh 94*, TRAIL sens C8 32, SENP6 inh 93*, SENP8 block-1 20, PPC-1+TRAIL kill 28, SENP8 block-2 88*, SENP8 confirm 96*, SENP6 conf 96*, SENP7 confirm 102*, Casp3 select 83* and SENP luc ctr 79*.
`CCOC(=O)C(C#N)(Cc1ccc2ccccc2n1)Cc1ccc2ccccc2n1` gave TRAIL sens C8 2 and SENP8 block-1 8.
For Cc1cc(C(=O)Nc2nc3c(s2)CCCC3)no1 the results were SENP7 inh 56*, TRAIL sens C8 7, SENP6 inh 63*, SENP8 block-1 10, PPC-1+TRAIL kill 26, SENP8 block-2 19, SENP8 confirm 46, SENP6 conf 42, SENP7 confirm 80*, Casp3 select 75* and SENP luc ctr 54*.
For CCCc1cc(=O)[nH]c(SCC(=O)N2CCC(C)CC2)n1 the results were SENP7 inh 3, TRAIL sens C8 -17, SENP6 inh 7, SENP8 block-1 5 and SENP8 block-2 3.
Cc1ccc(-c2cnc3c(Cl)c(C)nn3c2)cc1 was read as SENP7 inh 94*, TRAIL sens C8 44, SENP6 inh 65*, SENP8 block-1 4, PPC-1+TRAIL kill 22, SENP8 block-2 68*, SENP8 confirm 69*, SENP6 conf 70*, SENP7 confirm 75*, Casp3 select 80* and SENP luc ctr 45.
`CCS(=O)(=O)c1ccc2oc(Nc3ccccc3C)nc2c1` gave SENP7 inh 79*, TRAIL sens C8 -1, SENP6 inh 81*, SENP8 block-1 9, PPC-1+TRAIL kill 9, SENP8 block-2 69*, SENP8 confirm 82*, SENP6 conf 81*, SENP7 confirm 97*, Casp3 select 92* and SENP luc ctr 84*.
`CCOc1ccc(/C=C2/SC(=O)NC2=S)cc1` gave SENP7 inh 10, TRAIL sens C8 -4, SENP6 inh 74*, SENP8 block-1 12, PPC-1+TRAIL kill 13, SENP8 block-2 45, SENP8 confirm 19, SENP6 conf 20, SENP7 confirm 41, Casp3 select 8 and SENP luc ctr 22.
`Cc1cc(C)n2c(SCc3ccc(Br)cc3)nnc2n1` gave SENP7 inh -5, TRAIL sens C8 -13, SENP6 inh 5, SENP8 block-1 18, PPC-1+TRAIL kill 10 and SENP8 block-2 -1.
For O=[N+]([O-])c1cccc(/C=N\N=C2c3ccccc3-c3ccccc32)c1O the results were SENP7 inh -2, TRAIL sens C8 -1, SENP6 inh -8, SENP8 block-1 29, PPC-1+TRAIL kill 15 and SENP8 block-2 -1.
Cc1cc(C)nc(N/N=C/c2ccccc2Cl)n1 was read as SENP7 inh 33, TRAIL sens C8 2, SENP6 inh 26, SENP8 block-1 17, PPC-1+TRAIL kill 29 and SENP8 block-2 12.
For Cc1cc2cc(OCc3ccccc3)ccc2n1C the results were SENP7 inh 19, TRAIL sens C8 -1, SENP6 inh 50*, SENP8 block-1 13, SENP8 block-2 -32, SENP8 confirm -4, SENP6 conf -7, SENP7 confirm -6, Casp3 select 0 and SENP luc ctr 0.
For CSc1ccc(C2N=C(c3ccccc3)NO2)cc1 (stereo unspecified) the results were SENP7 inh 11, TRAIL sens C8 11, SENP6 inh 61*, SENP8 block-1 -100, SENP8 block-2 45, SENP8 confirm 20, SENP6 conf 7, SENP7 confirm 34, Casp3 select 11 and SENP luc ctr 18.
O=[N+]([O-])c1ccc(O)c(/C=N/Nc2ccccc2Cl)c1 was read as SENP7 inh 50*, TRAIL sens C8 5, SENP6 inh 50*, SENP8 block-1 29, PPC-1+TRAIL kill 23, SENP8 block-2 36, SENP8 confirm 6, SENP6 conf 12, SENP7 confirm 23, Casp3 select 20 and SENP luc ctr 18.
Screening O=C(N1CCOCC1)N1[C@H](COCc2ccccc2)C=CS1(=O)=O returned TRAIL sens C8 -10 and SENP8 block-1 17.
COC/C=C/C1=CC2=CC(=O)C(C)(OC(=O)c3cnc4ccccc4n3)C(=O)C2=CN1c1ccc(CO)cc1 (stereo unspecified) was read as SENP7 inh 12, SENP6 inh -55 and SENP8 block-2 -3.
`CCOC(=O)c1sc2ccccc2c1OC(=O)c1ccc(C)cc1` gave SENP7 inh -10, TRAIL sens C8 9, SENP6 inh -2, SENP8 block-1 7, PPC-1+TRAIL kill -6 and SENP8 block-2 -6.
